Measurements from the supplement of paper PMC7366291.
Where a name gives a salt, the structure may show the parent alone. ± gives the standard deviation.

What follows are compounds tested on Danio rerio Tg(wt1b:EGFP) embryo, pronephros (assay: glomerular separation, fold change vs DMSO control; higher = glomeruli further apart (abnormal)). Conditions: 25 µM; exposure: 24-48 hpf.
In short: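 In HEPES-buffered E3 with 0.003% PTU and 0.5% DMSO, dechorionated Tg(wt1b:EGFP) zebrafish embryos were exposed to 25 μM compound from 24 to 48 hpf at 28.5°C. Pronephroi were then imaged dorsally at 470 nm in 10 z-slices, in 96-well plates filled with agarose. On maximum projections, a Fiji macro turned 16 manually placed reference points into distances and angles, and values more than 2 SD from the feature mean were excluded. Features are fold changes relative to the mean of DMSO-treated embryos from the same day.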

| Structure (SMILES) | glomerular separation |
| --- | --- |
| COC(=O)C1=C(C#N)NC(C)=C(C(=O)OC(C)C)C1c1cccc([N+](=O)[O-])c1 (stereo unspecified) [Nilvadipine] | 4.44 ± 1.4 |
| NCc1ccc(S(N)(=O)=O)cc1 [Mafenide hydrochloride] | 0.887 ± 0.27 |
| Clc1ccccc1C(c1ccccc1)(c1ccccc1)n1ccnc1 [Clotrimazole] | 2.06 ± 1.1 |
| CCN1CCN(c2cc3c(cc2F)c(=O)c(C(=O)O)cn3C2CC2)CC1 [Enrofloxacin] | 0.888 ± 0.34 |
| Nc1c(Br)cc(Br)cc1CN[C@H]1CC[C@H](O)CC1 [Ambroxol hydrochloride] | 1.05 ± 0.28 |
| CNCC(O)c1ccc(OC(=O)C(C)(C)C)c(OC(=O)C(C)(C)C)c1 (stereo unspecified) [Dipivefrin hydrochloride] | 0.794 ± 0.16 |
| CCCc1nn(C)c2c(=O)[nH]c(-c3cc(S(=O)(=O)N4CCN(C)CC4)ccc3OCC)nc12 [Sildenafil] | 1.12 ± 0.37 |
| NS(=O)(=O)c1cc2c(cc1Cl)N=C(CSCc1ccccc1)NS2(=O)=O [Benzthiazide] | 0.917 ± 0.25 |
| CC(C)(C(=O)O)c1ccc(C(O)CCCN2CCC(C(O)(c3ccccc3)c3ccccc3)CC2)cc1 (stereo unspecified) [Fexofenadine hydrochloride] | 0.859 ± 0.33 |
| CC(C)NCC(O)c1ccc(NS(C)(=O)=O)cc1 (stereo unspecified) [Sotalol hydrochloride] | 0.82 ± 0.23 |
| Cc1ccsc1/C=C/C1=NCCCN1C [Morantel tartrate] | 0.982 ± 0.26 |
| C[C@H](Cc1cc2c(c(C(N)=O)c1)N(CCCO)CC2)NCCOc1ccccc1OCC(F)(F)F [Silodosin] | 0.726 ± 0.14 |
| OCCN1CCN(CCCN2c3ccccc3C=Cc3ccccc32)CC1 [Opipramol dihydrochloride] | 0.662 ± 0.23 |
| CCCCNc1ccc(C(=O)OCCOCCOCCOCCOCCOCCOCCOCCOCCOC)cc1 [Benzonatate] | 1.12 ± 0.54 |
| O=C(COc1ccc(Cl)cc1)N1CCN(Cc2ccc3c(c2)OCO3)CC1 [Fipexide hydrochloride] | 1.26 ± 0.55 |
| C[C@H]1C[C@H]2[C@@H]3CCC4=CC(=O)C=C[C@]4(C)[C@@]3(F)[C@@H](O)C[C@]2(C)[C@@]1(O)C(=O)CO [Betamethasone] | 1.2 ± 0.31 |
| Cc1ccc(NC(=O)c2ccc(CN3CCN(C)CC3)cc2)cc1Nc1nccc(-c2cccnc2)n1 [Imatinib] | 1.09 ± 0.42 |
| c1ccc2c(CC3=NCCN3)cccc2c1 [Naphazoline hydrochloride] | 1.17 ± 0.54 |

| Structure (SMILES) | glomerular separation |
| --- | --- |
| CN(N=O)C(=O)N[C@@H](C=O)[C@@H](O)[C@H](O)[C@H](O)CO [Streptozotocin] | 0.671 ± 0.14 |
| Nc1nc(F)nc2c1ncn2[C@@H]1O[C@H](CO)[C@@H](O)[C@@H]1O [Fludarabine] | 0.97 ± 0.29 |
| C[C@](N)(Cc1ccc(O)c(O)c1)C(=O)O [Methyldopa (L,-)] | 1.03 ± 0.18 |
| NC(Cc1cc(I)c(Oc2cc(I)c(O)c(I)c2)c(I)c1)C(=O)O (stereo unspecified) [Thyroxine (L)] | 1.12 ± 0.3 |
| CCCC(CCC)C(=O)O [Valproic acid] | 1.62 ± 0.94 |
| Cn1c(=O)c2c(ncn2CC(=O)O)n(C)c1=O [Acefylline] | 1.12 ± 0.41 |
| CO[C@@]1(NC(=O)CSCC#N)C(=O)N2C(C(=O)O)=C(CSc3nnnn3C)CS[C@@H]21 [Cefmetazole sodium salt] | 0.79 ± 0.16 |
| O=C(O)COC(=O)Cc1ccccc1Nc1c(Cl)cccc1Cl [Aceclofenac] | 3.56 ± 1.8 |
| CCC1=C(C)CN(C(=O)NCCc2ccc(S(=O)(=O)NC(=O)N[C@H]3CC[C@H](C)CC3)cc2)C1=O [Glimepiride] | 0.872 ± 0.29 |
| Nc1nnc(-c2cccc(Cl)c2Cl)c(N)n1 [Lamotrigine] | 0.99 ± 0.4 |
| CCN(CC)C(=O)/C(C#N)=C/c1cc(O)c(O)c([N+](=O)[O-])c1 [Entacapone] | 1.88 ± 1.4 |
| CCCC1O[C@@H]2C[C@H]3[C@@H]4CCC5=CC(=O)C=C[C@]5(C)[C@H]4[C@@H](O)C[C@]3(C)[C@]2(C(=O)CO)O1 (stereo partly specified) [Budesonide] | 0.957 ± 0.24 |
| CC(C)C(=O)Nc1ccc([N+](=O)[O-])c(C(F)(F)F)c1 [Flutamide] | 1.54 ± 1.1 |
| NS(=O)(=O)c1cc2c(cc1C(F)(F)F)NC(Cc1ccccc1)NS2(=O)=O (stereo unspecified) [Bendroflumethiazide] | 1.15 ± 0.68 |
| CCN(CC)C(=O)C1(c2ccccc2)CC1CN (stereo unspecified) [Milnacipran hydrochloride] | 0.724 ± 0.23 |
| COc1ccc2cc([C@H](C)C(=O)O)ccc2c1 [Naproxen] | 2.89 ± 1.8 |
| CC(Oc1c(Cl)cccc1Cl)C1=NCCN1 (stereo unspecified) [Lofexidine] | 1.06 ± 0.22 |
| CC(C)NC(=N)NC(=N)Nc1ccc(Cl)cc1 [Proguanil hydrochloride] | 1.2 ± 0.52 |
